Where a name gives a salt, the structure may show the parent alone. ± gives the standard deviation of the averaged measurements.
These molecules were tested on E18 rat cortical neuron-glia co-culture (assay: fiber score / MBP score (myelination specific beyond OL differentiation) (ratio); higher = more myelination-specific MBP alignment). Conditions: 1 µM; treatment time: 8 days (DIV5-DIV13).
Procedure, shortened: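 Reported values are fiber score (continuous MBP fiber length per Olig2+ nucleus) divided by MBP score (thresholded MBP area × intensity per Olig2+ nucleus). They come from primary E18 rat cortical co-cultures treated with library compounds at 1 or 5 µM in myelination medium from DIV5 to DIV13, then fixed in 4 % paraformaldehyde, immunostained for MBP and Olig2 with DAPI, and analysed over four 10X fields per well in duplicate wells.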

Row | SMILES | fiber score / MBP score
1 | Nc1ccn([C@@H]2CS[C@H](CO)O2)c(=O)n1 [Lamivudine] | 0.832 ± 0.033
2 | COc1ccc2c3c1O[C@H]1C[C@@H](O)C=C[C@@]31CCN(C)C2 [Galantamine] | 0.69
3 | Cc1onc(-c2c(Cl)cccc2Cl)c1C(=O)N[C@@H]1C(=O)N2[C@@H]1SC(C)(C)[C@@H]2C(=O)O [Dicloxacillin] | 1.04
4 | CCOC(=O)c1ccc(OC(=O)CCCCCNC(=N)N)cc1 [Gabexate] | 0.709
5 | C[C@]12CCC(=O)C=C1CC[C@@H]1[C@@H]2C(=O)C[C@@]2(C)[C@H]1CC[C@]2(O)C(=O)CO [Cortisone] | 0.752
6 | CC(C)C[C@H](NC(=O)[C@@H](COC(C)(C)C)NC(=O)[C@H](Cc1ccc(O)cc1)NC(=O)[C@H](CO)NC(=O)[C@H](Cc1c[nH]c2ccccc12)NC(=O)[C@H](Cc1cnc[nH]1)NC(=O)[C@@H]1CCC(=O)N1)C(=O)N[C@@H](CCCNC(=N)N)C(=O)N1CCC[C@H]1C(=O)NNC(N)=O [Goserelin] | 0.788
7 | COc1cc(NC(C)CCCN)c2ncccc2c1 (centres undefined) [Primaquine] | 0.815
8 | CC1(C)S[C@@H]2[C@H](NC(=O)COc3ccccc3)C(=O)N2[C@H]1C(=O)O [Penicillin V] | 0.881
9 | COc1cc2nc(N3CCN(C(=O)C4COc5ccccc5O4)CC3)nc(N)c2cc1OC (centres undefined) [Doxazosin] | 0.727
10 | CCCN(CCC)S(=O)(=O)c1ccc(C(=O)O)cc1 [Probenecid] | 0.973
11 | CC1(C)S[C@@H]2[C@H](NC(=O)Cc3ccccc3)C(=O)N2[C@H]1C(=O)O [Penicillin G] | 0.898
12 | C[C@H](CCC(=O)O)[C@H]1CC[C@H]2[C@@H]3[C@H](O)C[C@@H]4C[C@H](O)CC[C@]4(C)[C@H]3CC[C@]12C [Chenodeoxycholic Acid] | 0.861
13 | CC(=O)OCC[N+](C)(C)C [Acetylcholine] | 0.236
14 | O=C1c2c(O)cc(O)cc2OC(c2ccc(O)c(O)c2)C1O (centres undefined) [Taxifolin] | 0.697
15 | NC(=O)OCC(COC(N)=O)c1ccccc1 [Felbamate] | 0.591
16 | N[C@@H](Cc1cc(I)c(Oc2ccc(O)c(I)c2)c(I)c1)C(=O)O [Triiodothyronine] | 0.895
17 | OC(CCN1CCCC1)(c1ccccc1)C1CCCCC1 (centres undefined) [Procyclidine] | 1.03
18 | CN1CCN2c3ncccc3Cc3ccccc3C2C1 (centres undefined) [Mirtazapine] | 0.861
19 | O=C1CN(/N=C/c2ccc(-c3ccc([N+](=O)[O-])cc3)o2)C(=O)N1 [Dantrolene sodium salt dihydrate] | 0.33
20 | Nc1nc(F)nc2c1ncn2[C@@H]1O[C@H](CO)[C@@H](O)[C@@H]1O [Fludarabine] | 0.675

Row | SMILES | fiber score / MBP score
21 | COC(=O)C1=C(C)NC(C)=C(C(=O)OC2CCCN(Cc3ccccc3)C2)C1c1cccc([N+](=O)[O-])c1 (centres undefined) [Benidipine] | 0.524
22 | CC(C)NCC(O)c1cc(O)cc(O)c1 (centres undefined) [Metaproterenol] | 0.313
23 | Cc1cc2c(s1)Nc1ccccc1N=C2N1CCN(C)CC1 [Olanzapine] | 1.2
24 | CC(C)(C)NC[C@H](O)COc1nsnc1N1CCOCC1 [Timolol] | 0.869
25 | CCS(=O)(=O)CCn1c([N+](=O)[O-])cnc1C [Tinidazole] | 0.727
26 | CN(C)CCOC(c1ccc(Cl)cc1)c1ccccn1 (centres undefined) [Carbinoxamine] | 1.21
27 | CC(C)NCC(O)c1ccc(O)c(O)c1 (centres undefined) [Isoproterenol] | 0.965
28 | N[C@@H](C(=O)N[C@@H]1C(=O)N2C(C(=O)O)=C(Cl)CS[C@H]12)c1ccccc1 [Cefaclor] | 0.944
29 | COc1cc(C)c(Cc2cnc(N)nc2N)cc1OC [Ormetoprim] | 0.746
30 | CC(C)n1c(/C=C/C(O)CC(O)CC(=O)O)c(-c2ccc(F)cc2)c2ccccc21 (centres undefined) [Fluvastatin] | 0.312
31 | CCN(CC)CCOC(=O)C1(C2CCCCC2)CCCCC1 [Dicyclomine] | 0.616
32 | CN(C)CCCN1c2ccccc2Sc2ccc(Cl)cc21 [Chlorpromazine] | 1.04
33 | CSc1nc2cc(Cl)c(Oc3cccc(Cl)c3Cl)cc2[nH]1 [Triclabendazole] | 0.682
34 | COc1ccccc1N1CCN(CC(O)COc2cccc3ccccc23)CC1 (centres undefined) [Naftopidil] | 0.655
35 | CCOC(=O)CCC(=O)O[C@H]1[C@H](O[C@@H]2[C@@H](C)[C@H](O[C@H]3C[C@@](C)(OC)[C@@H](O)[C@H](C)O3)[C@@H](C)C(=O)O[C@H](CC)[C@@](C)(O)[C@H](O)[C@@H](C)C(=O)[C@H](C)C[C@@]2(C)O)O[C@H](C)C[C@@H]1N(C)C [Erythromycin Ethylsuccinate] | 0.639
36 | CC1COc2c(N3CCN(C)CC3)c(F)cc3c(=O)c(C(=O)O)cn1c23 (centres undefined) [Ofloxacin] | 0.775 ± 0.041
37 | Cc1noc(NS(=O)(=O)c2ccc(N)cc2)c1C [Sulfisoxazole] | 0.958
38 | O=C(CCNNC(=O)c1ccncc1)NCc1ccccc1 [Nialamide] | 0.859
39 | CN1CCN(CC/C=C2/c3ccccc3Sc3ccc(S(=O)(=O)N(C)C)cc32)CC1 [Thiothixene] | 0.826

Reference: the supplement of paper PMC4840960
